Results on 60 compounds are retold here after PubChem BioAssay AID1813 (Broad Institute, 2009).

“And” between values parts separate entries of the source, which are not always exact repeats. Identical values can stand only once. About 2,500 (0.83%) of roughly 300,000 compounds were called active. The sample holds actives, similar compounds and a random draw of the others, so the mix is not that of the screen. Cut-off read from the data, not from the text of the source: active = inhibition above about 60%; inconclusive = no clear call, values can overlap the other calls; inactive = below that.

A short description of the experiment: MLPCN primary screen, SNCA 5' untranslated region (AID 1813).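 Note: H4 neuroglioblastoma cells stably carrying SNCA 5'UTR luciferase fusion; 0% = DMSO wells and 100% = positive control.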 The conditions noted are these: alpha-synuclein 5'UTR reporter, inhibitor activity; hits give high values; tested at 7.5 µM.
As for `CC(C)CNC(=O)COC(=O)c1ccccc1OCC(=O)Nc1ccc(Br)cc1`, the inhibition was 1.89% (inactive). Regarding `Oc1ccc(N=Nc2nccs2)c(O)c1`, the inhibition is 24.3% (inactive). For the compound `CCOc1cc(N2CCOCC2)c(OCC)cc1NC(=O)COc1cccc2cccnc12`, the inhibition is 88.8% (active).

For the compound `O=C(Cn1c[n+](CC(=O)c2ccc([N+](=O)[O-])cc2)cn1)c1ccc([N+](=O)[O-])cc1`, the inhibition was 1.61% (inactive) and -7.59% (inactive). Take `CSCCC(NS(=O)(=O)c1ccc2c(c1)oc(=O)n2C)C(=O)NC1CCCc2ccccc21` (stereo not given): the inhibition was 1.15% (inactive). On to `CN(CC(=O)NCc1ccncc1)S(=O)(=O)c1ccc(Br)cc1`, for which the inhibition is -15.9% (inactive). As for `COc1ccc(C(=O)C2CCCN(S(=O)(=O)c3cccc(C)c3)C2)c(C)c1` (stereo not given), the inhibition was -3.32% (inactive). For the compound `COc1cccc(/C=N/Nc2ncc(C(F)(F)F)cc2Cl)c1O`, the inhibition was 76.7% (active). On to `COc1ccc2sc(N(CCCN(C)C)C(=O)c3ccc(S(=O)(=O)N(C)C4CCCCC4)cc3)nc2c1`, for which the inhibition was -20% (inactive). As to `CCN(CC)S(=O)(=O)c1ccc(-c2cn3ccc(C)cc3n2)cc1`, the inhibition is -169% (inactive).

As to `CCOC(=O)CSC1=C(C#N)C(c2sccc2C)CC(=O)N1` (stereo not given), the inhibition was 75% (active). Consider `CCC1=C(OC(=O)N(CC)CC)N2C(=O)OC(=NCCc3c[nH]c4ccccc34)[C@]2(C)[C@H]2C1=CC[C@H]1C(=O)N(CC)C(=O)[C@H]12`, for which the inhibition is -3.3% (inactive). With `OCCC1CN(Cc2ccc3nsnc3c2)CCN1C1CCCCC1` (stereo not given), the inhibition was -4.85% (inactive). Turning to `COc1ccccc1Cn1c(=S)[nH]c2cc(C(=O)N3CCN(C)CC3)ccc2c1=O`, the inhibition was 30.1% (inactive). As to `CNC[C@H](CC1CCCCC1)NC[C@H](NCCC1CCCC1)[C@H](C)O`, the inhibition is -34.1% (inactive). Consider `CSc1nc2ccc(S(=O)(=O)N3CCc4ccccc43)cc2s1`, for which the inhibition was 1.39% (inactive). As for `O=C(CN1CCN(c2ccccn2)CC1)N1CCc2ccccc21`, the inhibition is -26.8% (inactive). For the compound `Cc1ccc(S(=O)(=O)CCC(=O)Nc2nnc(CC(C)C)s2)cc1`, the inhibition is -17% (inactive). In the case of `CCC1(CC)C(=O)C2=C3C1[C@H](C(=O)OC)C=C(C(=O)OC)C[C@H]3[C@H]1C(=O)N(Cc3ccccc3)C(=O)[C@H]1[C@H]2C` (stereo not given in full) it was 6.19% (inactive); in that of `CCOc1cccc(OCCCOc2cccc3cccnc23)c1`, 5.95% (inactive). Then `CSc1nc(N(C)NC(=O)c2cccc(C)c2)c2ccccc2n1`, with 114% (active); and `CCCC1=Nc2cc(C(=O)NCCN3CCCC3)ccc2Sc2ccccc21`, with -14.6% (inactive); and `Cn1cc(CNC(=O)c2ccc(OC3CCN(Cc4ccccn4)CC3)cc2)cn1`, with 14.6% (inactive). On to `OCCN1CCN(c2nnc(-c3ccccc3)c3ccccc23)CC1`, for which the inhibition is 18.9% (inactive). Take `Cn1c(Cc2cccs2)nnc1SCC(=O)Nc1ccccc1`: the inhibition is 11% (inactive). As to `O=S(=O)(c1ccc(F)cc1)N1CCN(C(=S)NC2CCCC2)CC1`, the inhibition is 4.9% (inactive). Then `O=C(CN1C(=O)c2ccccc2S1(=O)=O)NC1CCCCC1`, with 6.72% (inactive).

Take `Cc1cc(C)n(-c2ccc(C(=O)O)cc2[N+](=O)[O-])n1`: the inhibition is -5.9% (inactive).

On to `NC(=O)COC(=O)c1ccc2c(c1)C(=O)N(Cc1ccco1)C2=O`, for which the inhibition is -5.55% (inactive). `Cc1ccc(C(C)C)c(OCc2nnc(SCC(=O)Nc3nccs3)n2C)c1`: the inhibition was -2.72% (inactive). As to `O=C(c1ccc(OC2CCN(C/C=C/c3ccc(F)cc3)CC2)cc1)N1CCCCC1`, the inhibition was -17.6% (inactive).

For `S=c1[nH]c(-c2cccs2)cn1-c1ccccc1`, the inhibition was -60.3% (inactive). Regarding `Cc1ccc(Nc2nc(Cl)c(C=O)s2)cc1`, the inhibition is -26.4% (inactive). With `CCCCCc1ccc(-c2ccc(C(=O)O)cc2)nc1`, the inhibition is -19.1% (inactive). In the case of `Cc1cc(Oc2ccc(Cl)cc2)nc(SCC(=O)c2ccccc2)n1` it was 27.8% (inactive); in that of `O=c1cc(-c2ccccc2)[nH]c2cc(F)ccc12`, 93.3% (active); in that of `Cc1cc(Nc2cc(N3CCN(C)CC3)nc(Sc3ccc(NC(=O)C4CC4)cc3)n2)n[nH]1`, -50.9% (inactive). In the case of `Cc1ccc(NC(=O)COc2ccc(/C=C3/NC(=O)NC3=O)cc2)cc1` it was 1.96% (inactive); in that of `COc1ccc(C(C)=O)cc1COc1ccc(Cl)c(C)c1`, 50.7% (inactive); in that of `O=C(c1ccc(OC2CCN(Cc3ccccn3)CC2)cc1)N1CCCCCC1`, 3.78% (inactive). Then `CCCC1=Nc2cc(C(=O)NCc3ccco3)ccc2Sc2ccccc21`, with 87.6% (active); and `NC(=O)CCC(NS(=O)(=O)c1ccc(Cl)cc1)C(=O)NCc1ccccc1Cl` (stereo not given), with -12.6% (inactive). Consider `C=CCNC(=O)/C=C/c1ccc(C(C)C)cc1`, for which the inhibition is -129% (inactive).

Consider `CC(=O)Cc1nsc(NC(=O)c2ccc(Cl)cc2Cl)n1`, for which the inhibition is -9.27% (inactive).

As for `CCCc1cc(=O)[nH]c(SCC(=O)c2c(N)n(CC(C)C)c(=O)n(C)c2=O)n1`, the inhibition is 88.3% (active). On to `CC12CCC(C(=O)N(NC(=O)c3ccccc3O)C1=O)C2(C)C` (stereo not given), for which the inhibition is 67.6% (active). Turning to `CCn1c(-c2cccnc2Cl)nc2cc(C)c(C)cc21`, the inhibition was 24.4% (inactive). On to `CCOC(=O)C1C(=O)NCC1c1ccccc1` (stereo not given), for which the inhibition was -12.2% (inactive). Take `CN(C(=O)c1cc2c(=O)n3ccccc3nc2s1)C1CCCCC1`: the inhibition was -42.4% (inactive).

On to `COc1cccc(-c2cc(C(=O)N3CCN(c4ccccc4OC)CC3)no2)c1`, for which the inhibition was -4.47% (inactive). Take `CC(NC(=O)c1cccc2ccccc12)c1ccc2c(c1)CCCC2` (stereo not given): the inhibition is 5.38% (inactive). In the case of `COc1ccc(Cc2nnc(N/N=C/c3ccccc3O)[nH]c2=O)cc1OC` it was 91.4% (active). `CC(=O)c1c(C)[nH]c(C(=O)COC(=O)c2cccc(S(=O)(=O)N(C)c3ccccc3)c2)c1C`: the inhibition is -1.07% (inactive). Take `CC1CCCN(S(=O)(=O)c2ccc(C(=O)Nc3nnc(-c4ccncc4)o3)cc2)C1` (stereo not given): the inhibition was -13.6% (inactive).

For the compound `O=C(CN1C(=O)C2C3C=CC(C3)C2C1=O)Nc1nc(-c2ccccn2)cs1` (stereo not given), the inhibition was 82.4% (active). Regarding `Cc1cc(C(F)F)nn1CC(=O)NC1CCCCCC1`, the inhibition is -7.74% (inactive). Then `CC(=O)c1ccc(S(=O)(=O)N2CCN(c3nc4c(C)c(C)ccc4cc3C#N)CC2)cc1`, with 15.2% (inactive); and `COc1ccc(C(=O)c2c3ccc([N+](=O)[O-])cc3[n+]([O-])n2CCCN)cc1`, with 63.1% (active). Regarding `COCc1cc(=O)[nH]c(SC)n1`, the inhibition is -10.1% (inactive). Regarding `COc1ccc(-n2c(C)nn(CC3CC3)c2=O)cc1`, the inhibition was 5.05% (inactive).
